High-throughput results deposited in PubChem BioAssay by several laboratories.
TROY NFkB inh: blocks TROY-dependent signaling in reporter cells. AID 1347056. Q293 LMP1-TROYcd NF-kB luciferase reporter, 4 h. 360,000 tested, 0.98% active. inhibition, % at 10 µM;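 active = compounds whose plate-normalised and pattern-corrected inhibition of the luciferase reporter signal at the single screening dose is 50% or more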
LGR2 antag: blocks bursicon-induced cAMP signaling via Drosophila LGR2 | HEK293 LGR2, CRE-luciferase, bursicon-stimulated, 4 h | inhibition, % at 9.99 µM | 380,000 tested, 0.35% active;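 active = drop in luminescence signal, shown as inhibition above about 50% in the replicate tests, limit read from the data, passing the limit was not always enough; inconclusive = probably only some replicates passing the limit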;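 note: agonist challenge used bursicon conditioned medium at about half maximal strength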
PAX8 inh HTS: inhibitors of PAX8 transcriptional activity in RMG-I cells; RMG-I TPO-luciferase reporter, SteadyGlo, 24 h; 360,000 tested, 1.2% active; inhibition, % at 12.6 µM;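 active = mean replicate inhibition at least 60% with every replicate also reaching 60%; inconclusive = only one of the two criteria is met; inactive = mean below 60% and not all replicates reaching 60%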;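 note: luciferase light reporting Pax8 driven TPO promoter activity; plate controls were median of neutral control wells for no effect and mitoxantrone controls for full effect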
TWEAK Fn14 block: blocks TWEAK-Fn14 interaction in a reporter cell assay; 360,000 tested, 2% active; TWEAK-stimulated Fn14 reporter cells, luciferase luminescence, 8 h; inhibition, % at 10 µM; AID 1159606; in the data active = inhibition above about 50%
EWS-Fli inh: blocks EWS/Fli oncoprotein-driven transcription; A673 NR0B1-luciferase reporter, viability-normalised; inhibition, % at 12.6 µM; 350,000 tested, 0.67% active; AID 651661;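 active = mean inhibition of at least 50% after viability correction, with every replicate also passing that limit; inconclusive = mean reaches 50% but only one of two replicates passes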;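 note: firefly luciferase signal divided by Alamar Blue viability fluorescence both relative to DMSO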
Active calls of the source: *; ? = inconclusive; . = no result given. In the library only some 2.8% were active in any assay of this set; here they are far more common.

SMILES	TROY NFkB inh	LGR2 antag	PAX8 inh HTS	TWEAK Fn14 block	EWS-Fli inh
Cc1nnc(SCC(=O)Nc2ccccc2NC(=O)CSc2nnc(C)s2)s1	-2.0	1.2	.	8.6	.
COc1cccc(CN(C)C(=O)c2cc(COc3ccc4ncccc4c3)on2)c1	40.9	16.5	4.6	59.5*	10.6
COc1cc2c(c(OC)c1OC)-c1ccc(NC(=O)c3ccc(F)cc3)c(=O)cc1[C@@H](NC(C)=O)CC2	9.7	-4.5	0.3	-2.5	42.9
C[C@H](CO)N1C[C@H](C)[C@H](CN(C)C(=O)c2ccncc2)OCCCC[C@H](C)Oc2ccc(NS(=O)(=O)c3cn(C)cn3)cc2C1=O	.	-8.6	12.4	.	-7.4
O=C(NC(NCc1ccccc1)C(Cl)(Cl)Cl)c1cccnc1 (configuration not stated)	-2.0	.	2.4	0.9	.
Fc1ccc(N/N=C/c2ccc(N3CCOCC3)cc2)c(F)c1	69.7*	-6.9	-45.4	45.3	-101.4
O=C(Nc1ccc2c(c1)OCCO2)c1cc(F)c(F)cc1Cl	-55.7	-44.5	-149.6	-23.5	-89.1
O=C(c1ccco1)N1c2ccccc2Sc2ccccc21	8.5	.	.	24.2	.
CCCn1c(NC(=O)c2cccc(S(=O)(=O)N3CCCC3)c2)nc2ccccc21	-3.6	.	73.8*	-13.6	.
C[C@@H]1CN([C@H](C)CO)S(=O)(=O)c2ccc(-c3ccccc3)cc2O[C@@H]1CN(C)C(=O)Cc1ccccc1	.	-0.5	21.5	.	11.6
Cc1cccc(C(C#N)c2nc3ccccc3nc2C(F)(F)F)c1 (configuration not stated)	-24.8	.	.	-12.3	.
Cc1cc(C(=O)Nc2cccc3c2O[C@@H](CN(C)Cc2ccc(C(F)(F)F)cc2)[C@@H](C)CN([C@H](C)CO)C3=O)n(C)n1	.	-16.1	-0.7	.	21.7
COc1ccccc1/C=N/NC(=O)CSc1ccc2ccccc2n1	48.7	-14.3	-13.1	52.0*	-29.3
COc1ccc(NC(=O)CSc2cc(C)nc3c(-c4ccccc4)cnn23)cc1	55.8*	.	13.3	21.8	14.2
COc1ccccc1-c1ccc2c(c1)O[C@H](CN(C)C(=O)c1cccnc1)[C@H](C)CN([C@H](C)CO)S2(=O)=O	.	8.4	-4.3	.	6.1
CN(C)C(=O)[C@H]1[C@H](CO)[C@H]2Cn3c(ccc(C4=CCCCC4)c3=O)[C@H]2N1Cc1ccccn1	.	-1.5	.	.	-1.4
O=C(Nc1ccc(S(=O)(=O)N2CCc3ccccc32)cc1)c1ccc2c(c1)OCO2	1.5	.	.	58.0*	.
N#Cc1c(-c2ccccc2)nc(SCc2cccc(Cl)c2)[nH]c1=O	58.0*	3.3	6.5	-0.1	-8.5
C[C@H]1CCCCO[C@H](CN(C)C(=O)Nc2ccc(C(F)(F)F)cc2)[C@@H](C)CN([C@@H](C)CO)C(=O)c2cc(NC(=O)Nc3ccc(C(F)(F)F)cc3)ccc2O1	.	1.8	7.9	.	-12.3
CC(C)n1cnc2cc(NCc3ccccn3)ccc21	51.7*	.	.	32.6	-66.2
Cc1cc(C(=O)Nc2ccc3c(c2)OCCO3)ccc1[N+](=O)[O-]	26.0	59.3*	-26.1	62.4*	39.0
CN(C[C@@H]1N[C@@H](CO)[C@@H]1c1ccc(C2=CCCC2)cc1)S(C)(=O)=O	.	0.5	1.1	.	-2.5
O=C(Nc1cccc2ccccc12)N(CCO)C1CCS(=O)(=O)C1 (configuration not stated)	51.5*	-0.8	-1.1	64.0*	18.5
CCN1/C(=C/c2ccc3cc(C)ccc3[n+]2C)Sc2ccc3sccc3c21	37.5	5.0	100.1*	38.1	53.3*
O=C(N[C@@H]1CC[C@@H](CCNS(=O)(=O)c2ccc(F)cc2)O[C@H]1CO)C1CCCC1	.	9.3	-2.6	.	0.6
SMILES	TROY NFkB inh	LGR2 antag	PAX8 inh HTS	TWEAK Fn14 block	EWS-Fli inh
O=S(=O)(Nc1cccnc1)c1cccc(C(F)(F)F)c1	5.0	.	.	3.0	.
Cc1cc(C(=O)COC(=O)c2ccc[nH]c2=O)c(C)n1-c1ccc(F)cc1	70.2*	24.6	-40.6	64.5*	.
CCN(c1ccccc1)S(=O)(=O)c1cc(C(=O)Nc2ccccc2Cl)ccc1F	-24.8	2.5	8.7	7.8	13.9
O=C(O)CCn1cc(/C=C\C(=O)c2ccc(Cl)cc2)c(-c2cccc(Br)c2)n1	21.1	10.8	-2.8	64.2*	-1.9
COc1ccc2c(c1)[C@H]1[C@H](CO2)[C@H](c2ccccc2)[C@]2(C)C(=O)Nc3cc(C)ccc3C(=O)N12	15.4	3.5	11.1	-3.5	15.0
COC(=O)[C@H]1[C@H](CO)[C@H]2Cn3c(ccc(-c4ccccc4F)c3=O)[C@H]2N1C(=O)CC1CC1	.	17.7	-6.0	.	-0.1
COc1ccc(S(=O)(=O)Nc2ccc3c(c2)C(=O)N([C@H](C)CO)C[C@@H](C)[C@@H](CN(C)C)OCCCC[C@H](C)O3)cc1	.	-14.3	-4.7	.	.
COc1ccc(S(=O)(=O)Nc2ccc3c(c2)C(=O)N([C@@H](C)CO)C[C@H](C)[C@@H](CN(C)C(=O)Cc2ccccc2)OCCCC[C@@H](C)O3)cc1	.	-17.0	23.1	.	-2.8
Cc1ccc(S(=O)(=O)Nc2ccc3c(c2)C(=O)N([C@H](C)CO)C[C@@H](C)[C@@H](CN(C)Cc2ccc(C(F)(F)F)cc2)OCCCC[C@H](C)O3)cc1	.	9.0	95.7*	.	17.7
COc1ccc(-c2cn(CC[C@H]3CC[C@H](NC(=O)CCN4CCCCC4)[C@@H](CO)O3)nn2)cc1	.	2.5	-4.7	.	-22.7
COC(=O)c1cc(=O)n(-c2ccc(F)cc2)c(=Nc2ccc(F)cc2)s1	28.6	?	52.8	50.1*	14.7
CN(C)S(=O)(=O)c1cccc(NC(=O)c2ccc(COc3ccccc3)cc2)c1	58.2*	7.9	2.1	90.3*	9.2
Cc1ccc(C2CC(C(F)(F)F)n3nc(C(=O)NCc4c(C)nn(C)c4C)c(Cl)c3N2)cc1 (configuration not stated)	58.1*	.	.	34.1	.
O=[N+]([O-])c1cc(Br)c(Nc2ccccc2)c([N+](=O)[O-])c1	29.2	-15.8	83.9*	4.1	30.0
CCCc1ccc(C(C)NC(=S)NCc2ccc(F)cc2)cc1 (configuration not stated)	56.2*	10.2	.	24.5	16.6
O=C(COC(=O)c1cc(S(=O)(=O)Nc2ccccc2Cl)ccc1O)Nc1nc2ccccc2s1	60.1*	18.2	-11.9	-10.9	-0.9
